Data on 12 compounds can be found in PubChem BioAssay (NCI).

Among the test systems are NCI-H23 lung; NCI-H226 lung; NCI-H322M lung; HOP-62 NSCLC; NCI-H460 lung; HOP-92 NSCLC; NCI-H522 lung; A549/ATCC NSCLC; 786-0 renal; COLO 205 colon.
Holding throughout (test): NCI-60 one-dose screen, 48 h (100 = growth as untreated, 0 = no growth, -100 = all killed)
Conditions in all cases: 10 µM unless noted

Where “and” joins values, the source holds several entries; their conditions need not be identical. Equal entries are not always repeated. Compounds without any hit were thinned out: in the full panel of roughly 83,000, 20% have a hit.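 48-hour exposure, single concentration, 96-well plates; percent growth endpoint where 0 means no net growth. Active: below 10.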 Values without a mark were called inactive. Calls of active or inactive are those of the source.

For `COc1cc(N=Nc2ccc(O)c3ncccc23)c2ncccc2c1`, the growth with NCI-H23 lung was 50.2%; in the experiment on NCI-H226 lung it was 64.6%; in the experiment on NCI-H322M lung, 55.9%; in the experiment on HOP-62 NSCLC it was 42.7%; with NCI-H460 lung, 17.4%; in the experiment on HOP-92 NSCLC, 32.4%. In addition, the growth in the experiment with NCI-H522 lung is 15.9%; in the experiment on A549/ATCC NSCLC it was 8.08% (active); with 786-0 renal, 24.3%; in the experiment on COLO 205 colon, 52.4%.
Consider `CN(C)CC1(C)Cc2ccsc2C1O` (stereo not given), for which the growth in the experiment with NCI-H23 lung is 106% and 109%; in the experiment on NCI-H226 lung it was 105%; with NCI-H322M lung it was 119%; in the experiment on HOP-62 NSCLC it was 105% and 108%; with NCI-H460 lung, 112% and 108%; in the experiment on HOP-92 NSCLC, 101% and 108%. Also, the growth is 94.5% and 94.3% in the experiment on NCI-H522 lung; 112% and 110% with A549/ATCC NSCLC; 97.2% and 94.9% with 786-0 renal; 106% and 105% with COLO 205 colon.
Regarding `COc1ccc(/C=N/C2=C(C#N)C(c3ccccc3)c3c(ccc4ccccc34)O2)cc1` (stereo not given), the growth with NCI-H23 lung is 36.9%; in the experiment on NCI-H226 lung it was 33.8%; in the experiment on NCI-H322M lung it was 40.9%; with HOP-62 NSCLC, 35.5%; in the experiment on NCI-H460 lung it was 15.5%; with HOP-92 NSCLC, 53.9%. Besides, the growth is 2.3% (active) with NCI-H522 lung, 41.9% in the experiment on A549/ATCC NSCLC, 29.2% in the experiment with 786-0 renal and 0.29% (active) in the experiment with COLO 205 colon.
As for `COc1cc(CNC(=O)CCCC/C=C/C(C)C)ccc1OCc1cn(-c2ccc([N+](=O)[O-])cc2)nn1`, the growth was 83.2% with NCI-H23 lung; 89.6% in the experiment with NCI-H226 lung; 97.9% with NCI-H322M lung; 80.9% with HOP-62 NSCLC; 99.8% in the experiment on NCI-H460 lung; 90.3% with HOP-92 NSCLC. The growth with NCI-H522 lung was 78.2%; in the experiment with A549/ATCC NSCLC it was 84.1%; in the experiment on 786-0 renal, 93.7%; in the experiment on COLO 205 colon, 118%.
Take `O=C(CCl)n1nnnc1Cc1ccccc1`: the growth with NCI-H23 lung was 102%; in the experiment with NCI-H226 lung, 104%; in the experiment with NCI-H322M lung, 102%; in the experiment on HOP-62 NSCLC, 90.2%; in the experiment on NCI-H460 lung, 108%; with HOP-92 NSCLC, 102%. In addition, the growth is 90.8% in the experiment on NCI-H522 lung, 92.2% in the experiment on A549/ATCC NSCLC, 95% in the experiment on 786-0 renal and 111% in the experiment with COLO 205 colon.
For the compound `CC/C(=C(/c1ccc(Cl)cc1)c1ccc(OCCN2CCOCC2)cc1)c1ccccc1`, the growth in the experiment on NCI-H23 lung was 87.5%; in the experiment with NCI-H226 lung, 108%; in the experiment with NCI-H322M lung, 104%; in the experiment with HOP-62 NSCLC, 106%; in the experiment with NCI-H460 lung, 96.1%; in the experiment with HOP-92 NSCLC it was 98.4%. Moreover, the growth in the experiment with NCI-H522 lung was 88.6%; with A549/ATCC NSCLC, 89.9%; in the experiment on 786-0 renal, 103%; in the experiment on COLO 205 colon it was 99.8%.
Regarding `CN1CCN(CCNC(=O)c2cccc(CN3c4cccc5c4C(=Cc4cccnc43)N(C)C5=O)c2)CC1`, the growth was 59.5% with NCI-H23 lung; 45% in the experiment on NCI-H226 lung; 41.4% in the experiment on NCI-H322M lung; 24.7% in the experiment with HOP-62 NSCLC; 48.3% in the experiment with NCI-H460 lung; 19.3% in the experiment on HOP-92 NSCLC. Moreover, the growth in the experiment on NCI-H522 lung is 14.1%; in the experiment with A549/ATCC NSCLC, 33.9%; with 786-0 renal, 49.6%; in the experiment with COLO 205 colon, 19.8%.
As for `Nc1nc(Cl)nc2c1ncn2C1OC(CO)C(O)C1O` (stereo not given), the growth was 19.9% and 34.4% in the experiment on NCI-H23 lung; 110% in the experiment with NCI-H226 lung; 93.1% and 101% in the experiment with NCI-H322M lung; 46.6% and 63.7% in the experiment on HOP-62 NSCLC; 80% and 87.4% in the experiment on NCI-H460 lung; 42.8% with HOP-92 NSCLC. Also, the growth in the experiment on NCI-H522 lung is 50.6% and 52.1%; in the experiment on A549/ATCC NSCLC, 46.2% and 49.9%; with 786-0 renal it was 24.1% and 37.5%; with COLO 205 colon, 70%.
For the compound `O=C1/C(=C/c2cn(-c3ccccc3)nc2-c2ccccc2)SC(=S)N1c1ccccc1`, the growth was 95% in the experiment on NCI-H23 lung; 96.2% in the experiment on NCI-H226 lung; 99.2% with NCI-H322M lung; 100% in the experiment with HOP-62 NSCLC; 107% in the experiment with NCI-H460 lung; 33.6% in the experiment on HOP-92 NSCLC. The growth in the experiment with NCI-H522 lung is 91.3%; with A549/ATCC NSCLC, 105%; in the experiment on 786-0 renal it was 105%; in the experiment on COLO 205 colon it was 117%.
Take `COc1cc(CNC(=O)CCCC/C=C/C(C)C)ccc1O`: the growth with NCI-H23 lung is 101%; in the experiment on NCI-H226 lung, 94.2% and 92.4%; in the experiment on NCI-H322M lung, 124% and 88.7%; with HOP-62 NSCLC, 89% and 104%; with NCI-H460 lung, 106% and 114%; in the experiment on HOP-92 NSCLC, 84.4%. The growth with NCI-H522 lung is 83.1% and 75.5%; with A549/ATCC NSCLC, 106% and 115%; with 786-0 renal, 107% and 101%; in the experiment on COLO 205 colon it was 101% and 111%.
As for `O=[N+]([O-])c1cc(C(F)(F)F)ccc1Sc1ccc(C(F)(F)F)cc1[N+](=O)[O-]`, the growth is 63.1% with NCI-H23 lung; 90.9% with NCI-H226 lung; 112% in the experiment on NCI-H322M lung; 94.6% in the experiment with HOP-62 NSCLC; 74.4% in the experiment on NCI-H460 lung; 120% in the experiment on HOP-92 NSCLC. Also, the growth in the experiment on NCI-H522 lung was 77.9%; in the experiment on A549/ATCC NSCLC, 93.4%; in the experiment with 786-0 renal it was 103%; with COLO 205 colon, 123%.
As for `COc1ccc(Oc2nc(Nc3ccc(N4CCOCC4)cc3)ncc2NC(=O)c2cc(OC)cc(OC)c2)cc1`, the growth in the experiment on NCI-H23 lung was 101%; in the experiment with NCI-H226 lung, 71.2%; in the experiment on NCI-H322M lung, 96.7%; in the experiment on HOP-62 NSCLC it was 97%; in the experiment with NCI-H460 lung, 95.5%; in the experiment with HOP-92 NSCLC it was 70.7%. Also, the growth was 58.2% in the experiment with NCI-H522 lung, 82.4% in the experiment with A549/ATCC NSCLC, 66.5% in the experiment with 786-0 renal and 64.5% in the experiment with COLO 205 colon.
